Measurements reported in PubChem BioAssay (NCI).
Compounds without any hit were thinned out: in the full panel of roughly 79,000, 15% have a hit. Cut-off read from the data, not from the text of the source: active = growth inhibition above about 70%; inactive = the rest.

Experiments:
[1] = NCI Yeast Anticancer Drug Screen. Data for the rad50 strain (AID 155);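 note: 0% = growth of vehicle-only cultures of the same strain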; details: S. cerevisiae rad50 strain growth inhibition; at 50.0 µM; active compounds read high
Method in brief: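 Cells are treated with compound, grown, and their growth is then scored against vehicle-only cultures of the same repair-deficient yeast strain.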

[2] = NCI Yeast Anticancer Drug Screen. Data for the mec2-1 strain (AID 157); details: S. cerevisiae mec2-1 strain, at 50.0 µM, active compounds read high
Method in brief: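 mec2-1 yeast strain, carrying an alteration in DNA damage repair or cell cycle control, was exposed to compounds; growth inhibition was measured relative to vehicle-treated controls.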

[3] = NCI Yeast Anticancer Drug Screen. Data for the sgs1 mgt1 strain (AID 161);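 note: 0% = growth of cultures given vehicle only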; details: S. cerevisiae sgs1 mgt1 strain, at 50.0 µM, active compounds read high
Method in brief: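 Growth of a repair-deficient yeast mutant was monitored after compound treatment and expressed as inhibition relative to vehicle-treated cultures.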

[4] = NCI Yeast Anticancer Drug Screen. Data for the cln2 rad14 strain (AID 165);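 note: 0% = growth equal to vehicle treated cultures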; details: S. cerevisiae cln2 rad14 strain, at 50.0 µM, active compounds read high
Method in brief: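 Yeast carrying cln2 and rad14 alterations (cell cycle control and DNA damage repair) were exposed to compounds. Growth inhibition was measured against vehicle-treated controls.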

[5] = NCI Yeast Anticancer Drug Screen. Data for the bub3 strain (AID 167); details: S. cerevisiae bub3 mutant strain, at 50.0 µM, active compounds read high
Method in brief: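 Part of a panel of yeast mutants defective in DNA damage repair or cell cycle regulation. Each strain is grown with compound, and inhibition is calculated relative to solvent-treated cultures.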

[6] = NCI Yeast Anticancer Drug Screen. Data for the mlh1 rad18 strain (AID 175); details: S. cerevisiae mlh1 rad18 strain growth inhibition; at 50.0 µM; active compounds read high
Method in brief: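 Growth inhibition of the yeast strain was measured after compound exposure and expressed relative to vehicle-treated controls. The strain carries defined defects in DNA damage repair.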

Measured: growth inhibition

Cc1cccc2sc(=S)[nH]c12
inactive: [1] 35% | [2] 18.6% | [3] 28.9% | [4] 19.9% | [5] 29.8% | [6] 30.6%

CC1(C(=O)O)CCCN1 (stereo not drawn)
inactive: [1] 9.35% | [2] -7.6% | [3] -20.6% | [4] 15.4% | [5] -0.95% | [6] -9%

Cn1c(=O)c2[nH]c(CCNC(=O)c3ccccc3)nc2n(C)c1=O
inactive: [1] 2.05% | [2] -9.75% | [3] -30.2% | [4] -38.5% | [5] -40.8% | [6] -9.95%

Cc1c2oc3c(C)ccc(C(=O)NCCc4ccco4)c3nc-2c(C(=O)NCCc2ccco2)c(N)c1=O
inactive: [1] 39.5% | [2] 7.85% | [3] 12.8% | [4] 15.7% | [5] 0.75% | [6] 44.4%

C[C@@H](O)c1nc(C(N)=O)cs1
inactive: [1] 6.15% | [2] 14.2% | [3] 15.3% | [4] -3.55% | [5] 1.35% | [6] 10.1%

O=C(O)CCC(=O)Nc1cc([N+](=O)[O-])ccc1OCc1ccccc1
inactive: [1] 3.75% | [2] -7.55% | [3] -5.35% | [4] -12.4% | [5] -0.95% | [6] 3.5%

CCCCCn1[nH]nc(C(=O)OC)c1=O (tested in a mixture with another compound)
inactive: [1] 18.8% | [2] 17.1% | [3] 23.1% | [4] 27.5% | [5] 30.5% | [6] 34.4%

Cc1ccc(S(=O)(=O)NC2CC3(C)CCC2C3(C)C)cc1 (stereo not drawn)
inactive: [1] -0.6% | [2] -20.4% | [3] -5.55% | [4] -46.1% | [5] 14.8% | [6] -4.45%

CCN(CC)CC(C)(C)C(=O)/C=C/c1ccc(C)cc1
inactive: [1] 39.5% | [2] 12.8% | [3] 57.5% | [4] 3.9% | [5] -13.4% | [6] 19.9%

COc1cc2c3c(c1)[nH]c(=S)n3C(=O)C(C)S2 (stereo not drawn)
inactive: [1] -15.9% | [2] -34.6% | [3] -4.9% | [4] -6% | [5] -3.85% | [6] -25.6%

CC(C)(C)c1[nH]ncc1CCC(=O)Nc1ccc(Cl)cc1Cl
inactive: [1] -0.6% | [2] -1.95% | [3] -5.85% | [4] 1.1% | [5] -16.1% | [6] 4.05%

CC(=O)Oc1ccccc1/C=C1\N=C(c2ccccc2)OC1=O
inactive: [1] -5.25% | [2] 2.25% | [3] 1.85% | [4] -30.2% | [5] -5.25% | [6] -6.4%

O=[N+]([O-])c1cnc(N(CCO)CCO)s1
inactive: [1] 30.4% | [2] -25.4% | [3] 0.1% | [4] 37.8% | [5] -11.5% | [6] 16.4%

CC(C)(C)C(OC(=O)Cc1ccccc1)c1ccc2c(c1)OCO2 (stereo not drawn)
inactive: [1] -9.05% | [2] -2.7% | [3] 2% | [4] -3.25% | [5] 51.4% | [6] -12.1%

CC(=O)CC(=O)OC1CC(C)CCC1C(C)C (stereo not drawn)
inactive: [1] 12.2% | [2] -24.4% | [3] -6.25% | [4] 15.3% | [5] -26.1% | [6] 23.1%

CNCC(C(=O)C(CNC)c1ccccc1)c1ccccc1 (stereo not drawn)
inactive: [1] -1.15% | [2] -6.45% | [3] 11.4% | [4] 7.6% | [5] 4% | [6] 21.9%

Oc1cc2oc3cc(O)c(O)cc3c2cc1O
inactive: [1] 7% | [2] 10.4% | [3] 9.85% | [4] 35.4% | [5] 6.1% | [6] 23.9%

COc1ccc(OC)c(/C=C2/C(=O)N(c3ccccc3)N=C2C)c1
inactive: [1] -7.55% | [2] -1.25% | [3] 5.6% | [4] -1.85% | [5] 15.5% | [6] 4.75%

CCc1ccc(COC(=O)NC)nc1
inactive: [1] 38% | [2] -0.75% | [3] 4% | [4] -18% | [5] -0.2% | [6] 19.6%

CC1COC(c2cc3c(cc2Cl)OCO3)O1 (stereo not drawn)
inactive: [1] -12.4% | [2] -2.4% | [3] -20.3% | [4] -10.9% | [5] -26.6% | [6] -0.4%

COc1cc(CNc2cnc3cc(N)ccc3n2)cc(OC)c1OC
inactive: [1] -32.5% | [2] -26.8% | [3] -66.3% | [4] -18% | [5] -21.7% | [6] -30.6%

CCOC(=O)C(C(=O)CC)C(=O)OCC
inactive: [1] 14.3% | [2] 11.3% | [3] 16.2% | [4] 7.65% | [5] 14.2% | [6] 13.4%

CCN(CC)CCC(=O)Nc1cc(OC)cc2cccnc12
inactive: [1] 10.7% | [2] 10.5% | [3] 6.25% | [4] -21.1% | [5] -19.4% | [6] -8.1%

COc1cc(O)c(C(C)=O)c(OC)c1
inactive: [1] -8.25% | [2] -12.8% | [3] -10.1% | [4] -31.1% | [5] -0.2% | [6] -2.05%

O=C1C=C(c2ccccc2)Sc2ccccc2N1
inactive: [1] 25.9% | [2] 34.5% | [3] 19.1% | [4] -1.4% | [5] 26.1% | [6] 53.2%

CCOC(=O)c1ccc(-n2c(SCC)nc3sc(C)c(C)c3c2=O)cc1
inactive: [1] -18.9% | [2] -17.8% | [3] -40.5% | [4] -38.5% | [5] -31.8% | [6] -29.3%

N#CCCCO
inactive: [1] -1.25% | [2] 11.6% | [3] 7.45% | [4] -4.55% | [5] 0.3% | [6] -11.8%

O=C(Nc1ccccc1-c1n[nH]c(=S)[nH]c1=O)C(F)(F)F
inactive: [1] -2.45% | [2] 2.05% | [3] -10.3% | [4] -7.35% | [5] -65.8% | [6] 30.8%

O=C(Cl)C=Cc1ccc([N+](=O)[O-])cc1 (mixture of isomers)
inactive: [1] 4.7% | [2] 6.7% | [3] -0.25% | [4] -6.65% | [5] 2.15% | [6] 1.95%

CCON=C(c1ccc(Cl)cc1)c1ccc(Cl)cc1
inactive: [1] 2.45% | [2] -21.6% | [3] 12.7% | [4] 16.8% | [5] 26.1% | [6] 1.4%

c1ccc2c(c1)ncn2C1CCCCO1 (stereo not drawn)
inactive: [1] 4.7% | [2] -9.8% | [3] -16.8% | [4] 0.9% | [5] -7.45% | [6] -38.3%

C/C=C(\CC)C(C#N)(CC)C(=O)OCC (stereo not drawn)
inactive: [1] 20.9% | [2] -18.4% | [3] -7.5% | [4] -6.25% | [5] -30.3% | [6] -24.8%

O=C(CN1C(=O)c2ccccc2C1=O)NC(Cc1ccccc1)C(=O)O (stereo not drawn)
inactive: [1] 7.85% | [2] -6.9% | [3] -16.9% | [4] -12.5% | [5] 10.1% | [6] -9.65%

Cc1cc(C)n(-c2nnc(-n3nc(C)cc3C)c3ccccc23)n1
inactive: [1] -12.4% | [2] -1.75% | [3] -21.6% | [4] -5.45% | [5] -5.5% | [6] -3.9%

CC1(C)N=C(N)N=C(N)N1c1cccc(CO)c1
inactive: [1] 0.5% | [2] 9.5% | [3] 1.15% | [4] -2.45% | [5] 15.2% | [6] 28.2%

COc1ccc(-c2cc(=O)c3c(O)cc(O)c(-c4cc(-c5cc(=O)c6c(O)cc(OC)cc6o5)ccc4OC)c3o2)cc1
inactive: [1] 39.1% | [2] 17.1% | [3] 5.55% | [4] 24.6% | [5] 27.3% | [6] 20%

O=C1C=C(Nc2ccccc2C(=O)CC(=O)C(=O)Nc2ccc(Cl)cc2)c2ccccc2C1=O
inactive: [1] 5.05% | [2] 0.95% | [3] 6.9% | [4] -3.05% | [5] 42.5% | [6] 9.8%

Cc1ccc(NC(=O)Oc2cccc(C(F)(F)F)c2)cc1
inactive: [1] -8.55% | [2] 17.4% | [3] 23.1% | [4] -12.7% | [5] 15.4% | [6] 35.6%
